Assay results as given in PubChem BioAssay (NCI).
“And” between values parts separate entries of the source, which are not always exact repeats. Equal values may be shown once. The panel holds about 83,000 compounds, 20% with a hit somewhere; the sample as a whole holds those more often.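 Each cell line was grown in a 96-well plate and treated with one concentration of compound for 48 hours. Values below 10 were considered active.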 The source made the active and inactive calls.

Test system: MDA-MB-468 breast
Test: NCI-60 one-dose screen, 48 h (100 = growth as untreated, 0 = no growth, -100 = all killed)
Details: 10 µM unless noted

Compound | growth
COc1ccc2c(c1)CC[C@H](O)/C2=C/c1cc(OC)c(OC)c(OC)c1 | 17.6% (inactive)
Nc1nc(-c2cccc([N+](=O)[O-])c2)c(N=Nc2ccccc2[N+](=O)[O-])s1 | 74.8% (inactive)
COc1cc(CCN=Cc2ccccc2O)c([N+](=O)[O-])cc1OC | 113% (inactive)
Cn1cc(-c2csc(-c3cn(CCCN4CCCCC4)c4ccc(F)cc34)n2)c2cccnc21 | 91.7% (inactive)
NC(=O)c1cccc(N2Cc3ccccc3OC3=C2C(=O)c2c(O)ccc(O)c2C3=O)c1 | -21.4% (active)
Cc1scc2c1N(C(=O)CN1CCN(C)CC1)c1ccccc1NC2=O | 101% (inactive)
O=c1oc2c(Br)cc(Br)cc2cc1-c1cc(-c2ccc(-c3cc(-c4cc5cc(Br)cc(Br)c5oc4=O)nc(-c4cc5cc(Br)cc(Br)c5oc4=O)c3)cc2)cc(-c2cc3cc(Br)cc(Br)c3oc2=O)n1 | 117% (inactive)
CCCCCCCSc1ncnc2[nH]ncc12 | 68.8% (inactive)
COc1ccc(C2CC(c3cc(OC)c(OC)c(OC)c3)=NN2c2ccc(S(N)(=O)=O)cc2)cc1 (stereo not given) | 71% (inactive)
O=C(Nc1ccc(Cl)cc1)N1CCN(c2ccc3nncn3n2)CC1 | -78.2% (active)
CNC(=O)c1cc(Oc2ccc3c(c2)sc2nc(-c4ccc(NC(C)=O)cc4)cn23)ccn1 | 86.3% (inactive)
COc1cccc(CCN2C(=O)CCC3=C2CCC3=O)c1 | 103% (inactive)
O=C(NCCc1ccccn1)OCc1nc2nc(Cl)nc(N3CCOCC3)c2[nH]1 | 24.9% (inactive)
Cc1ccc(NC(=O)c2ccccc2Cl)cc1 | 114% (inactive)
CCOC(=O)C(Cc1ccccc1)n1c(O)c(C=Nc2ccc(C(=O)OCCN(CC)CC)cc2)sc1=O (stereo not given) | 82.6% (inactive)
O=C(O)C1CSCN1 (stereo not given) | 114% (inactive) and 95.5% (inactive)
CCCCC(CCc1ccccn1)C(=O)c1ccccc1 (stereo not given) | 109% (inactive)
CC(C)OCCCNCC(=O)Nc1ccc(S(=O)(=O)c2ccc(NC(=O)CNCCCOC(C)C)cc2)cc1 | 92.7% (inactive)
O=c1cc(CP(=O)(O)O)c2cc(O)c(-c3ccccc3)cc2o1 | 99.1% (inactive)
CCCCCCCCCCCCCCCC(=O)OC[C@@]1(O)C[C@@]23CC[C@@H]4C(C)(C)[C@H](O)CC[C@@]4(C)[C@@H]2CC[C@H]1C3 | 112% (inactive)

Compound | growth
CC1(C)N=C(N)N=C(N)N1c1ccc(F)c(C(F)(F)F)c1 | 65.1% (inactive)
CCOC(=O)N1C/C(=C/c2ccc(Cl)cc2)C(=O)/C(=C/c2ccc(Cl)cc2)C1 | 33.1% (inactive)
C/C(=C(\c1ccc(OCCN2CCCCCC2)cc1)c1ccc(OC(=O)c2ccccc2)cc1)c1ccc(Cl)cc1 | 45.5% (inactive)
CCCCNC(=O)Oc1ccc(/C(=C(/C)Cc2ccc(OC)cc2)c2ccc(OCCN3CCCCCC3)cc2)cc1 | 69.2% (inactive)
Cn1c(=O)c2[nH]c(N/N=C/c3ccccc3Br)nc2n(C)c1=O | 115% (inactive)
NC(=S)N/N=C/c1ccc(OC(=O)COc2ccccc2)cn1 | 29.7% (inactive)
CS(=O)(=O)Nc1cc(-c2ccc3ncnc(Nc4cccc(Cl)c4)c3c2)cnc1Cl | -55.7% (active)
COCCCC/C(=N\OCCN)c1ccc(C(F)(F)F)cc1 | 101% (inactive)
CCC1N=C(N)N=C(N)N1c1ccc(Cl)cc1 (stereo not given) | 80.6% (inactive)
COC(=O)CNC(=O)c1ccc(NC(=O)c2[nH]c(C)c(Cl)c2Cl)c(O[C@H]2CCNC2)c1 | 112% (inactive)
C=CCOC(=O)C(=O)OCC=C | 104% (inactive)
O=C(c1ccccc1)C(CCc1ccccn1)CCc1ccccn1 | 108% (inactive)
CC(=O)OCC(=O)C1CCC=CC1OC(C)=O (stereo not given) | 85.6% (inactive)
COc1ccccc1NC(=O)N/C(N)=N/c1nc2ccccc2s1 | 14.2% (inactive)
COc1ccc(-c2n/c(=C\c3c(O)[nH]c4ccc(OC)cc34)cc3c2=Nc2ccccc2-3)cc1 | -46.8% (active)
CCN(CC)CCC(CNc1c(C)cnc2cc(Cl)ccc12)c1ccc(Cl)cc1 (stereo not given) | 19.3% (inactive)
ClC1=C2NC=NC2n2c(nnc2-c2ccc(Cl)cc2)N1 (stereo not given) | 91.6% (inactive)
CN1CCN(c2nc(NCCCNc3ccnc4cc(Cl)ccc34)c3ccccc3n2)CC1 | 54.6% (inactive)
COc1ccc(C(=O)C(CN(C)C)CN(C)C)cc1 | -66.4% (active)
O=c1[nH][n+](-c2ccc(Br)cc2)no1 | 86.1% (inactive)
